Screen size: about 5,500 compounds; about 2,000 (36%) were called active. About 18% were inconclusive and are not listed. Rule as the data show it: active = normalized growth mostly below about 0.91 (no sharp cut-off); inconclusive = no clear call, values can overlap the other calls; inactive = mostly above about 0.92. The list shows a part of the results.
Assay: chemical genetic growth profiling, strain panel (AID 1159580);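 also: tested at 20 µM; growth read once vehicle control cultures reached saturation at 30 °C; 1 = growth at the plate median or of vehicle wells; lower values mean less growth of the strain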
Settings: S. cerevisiae deletion strains, growth OD

Measured: normalized growth

COc1ccc(OC)c(-c2ccn[nH]2)c1OCc1ccccc1
inactive: locus YAR019C, strain CDC15, hits give low values 0.995 | locus YBL105C, strain PKC1, hits give low values 0.998 | locus YBR135W, strain CKS1, hits give low values 0.994 | locus YBR136W, strain MEC1, hits give low values 0.987 | locus YBR160W, strain CDC28, hits give low values 0.994 | locus YDL017W, strain CDC7, hits give low values 0.997 | locus YDL028C, strain MPS1, hits give low values 0.974 | locus YDL101C, strain DUN1, hits give low values 0.979 | locus YDL108W, strain KIN28, hits give low values 0.987 | locus YDL132W, strain cdc53, hits give low values 0.987 | locus YDL214C, strain PRR2, hits give low values 0.893 | locus YDR052C, strain DBF4, hits give low values 0.989 | locus YDR054C, strain cdc34, hits give low values 0.985 | locus YDR226W, strain ADK1, hits give low values 0.998 | locus YDR477W, strain SNF1, hits give low values 0.905 | locus YER123W, strain YCK3, hits give low values 0.762 | locus YER133W, strain GLC7, hits give low values 0.886 | locus YFL009W, strain cdc4, hits give low values 0.998 | locus YFL029C, strain CAK1, hits give low values 0.995 | locus YFR003C, strain YPI1, hits give low values 0.993 | locus YFR019W, strain FAB1, hits give low values 0.832 | locus YFR028C, strain CDC14, hits give low values 0.993 | locus YGR040W, strain KSS1, hits give low values 0.874 | locus YGR052W, strain FMP48, hits give low values 0.948 | locus YGR092W, strain DBF2, hits give low values 0.864 | locus YHR030C, strain SLT2, hits give low values 0.986 | locus YHR079C, strain IRE1, hits give low values 0.999 | locus YHR082C, strain KSP1, hits give low values 0.974 | locus YHR205W, strain SCH9, hits give low values 0.97 | locus YIL147C, strain SLN1, hits give low values 0.97 | locus YJL095W, strain BCK1, hits give low values 0.953 | locus YJL128C, strain PBS2, hits give low values 0.981 | locus YJL157C, strain FAR1, hits give low values 0.887 | locus YJR016C, strain ILV3, hits give low values 1 | locus YJR066W, strain TOR1 (second series), hits give low values 0.808 | locus YJR066W, strain TOR1, hits give low values 0.96 | locus YKL048C, strain ELM1, hits give low values 0.948 | locus YKL067W, strain YNK1, hits give low values 0.907 | locus YKL101W, strain HSL1, hits give low values 0.926 | locus YKL193C, strain SDS22, hits give low values 0.989 | locus YKL203C, strain TOR2, hits give low values 0.953 | locus YLR113W, strain HOG1, hits give low values 1.01 | locus YLR133W, strain CKI1, hits give low values 0.924 | locus YLR403W, strain SFP1, hits give low values 0.883 | locus YML070W, strain DAK1, hits give low values 0.877 | locus YMR001C, strain CDC5, hits give low values 0.993 | locus YMR205C, strain PFK2 (second series), hits give low values 0.908 | locus YMR277W, strain FCP1, hits give low values 0.993 | locus YNL006W, strain LST8, hits give low values 0.985 | locus YNL020C, strain ARK1, hits give low values 0.903 | locus YNL161W, strain CBK1, hits give low values 0.995 | locus YNL183C, strain NPR1, hits give low values 0.969 | locus YNL207W, strain RIO2, hits give low values 0.997 | locus YNL222W, strain SSU72, hits give low values 1 | locus YNL307C, strain MCK1 (second series), hits give low values 0.922 | locus YOL078W, strain AVO1, hits give low values 0.994 | locus YOL136C, strain PFK27, hits give low values 0.908 | locus YOR061W, strain CKA2, hits give low values 0.871 | locus YOR119C, strain RIO1, hits give low values 0.936 | locus YOR231W, strain MKK1, hits give low values 0.992 | locus YOR329C, strain SCD5, hits give low values 0.999 | locus YPL031C, strain PHO85, hits give low values 0.87 | locus YPL153C, strain RAD53, hits give low values 0.869 | locus YPL204W, strain HRR25, hits give low values 0.892 | locus YPL209C, strain IPL1, hits give low values 0.994 | locus YPL256C, strain CLN2, hits give low values 1.02 | locus YPR025C, strain CCL1, hits give low values 0.994 | locus YPR106W, strain ISR1, hits give low values 1 | locus YPR111W, strain DBF20, hits give low values 0.999 | strain NNK1, hits give low values 0.994 | strain TSCII, hits give low values 0.992

From PubChem BioAssay AID1159580 (chemical genetic matrix, 2015)
